We go through 18 compounds from PubChem BioAssay (NCATS).

A short description of experiment [1]: qHTS of pediatric cancer cell lines to identify multiple opportunities for drug repurposing: Primary screen for TC32 cells (AID 1347089). Further: nearly all actives have a fitted effect of over 60% in size. The gist of the method:
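In the primary qHTS, MIPE compounds were tested at 11 concentrations (0.78 nM to 46 µM) and NPC compounds at 8 (0.59 nM to 46 µM) on TC32 cells for 48 h. CellTiter-Glo luminescence gave viability.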
In general terms: qHTS replaces the single test concentration by a dilution series.

Experiment [2] is described as follows: qHTS of pediatric cancer cell lines to identify multiple opportunities for drug repurposing: Primary screen for DAOY cells (AID 1347090). Further: nearly all actives have a fitted effect of over 55% in size. The gist of the method:
(§1)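 Cell viability, CellTiter-Glo luminescence; 500-1,000 cells/well, 8- or 11-point titration, 48 h compound exposure at 37 degrees C, 5% CO2. Controls: DMSO neutral, bortezomib 2.3 µM final as positive.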

The nature of experiment [3]: qHTS of pediatric cancer cell lines to identify multiple opportunities for drug repurposing: Primary screen for SJ-GBM2 cells (AID 1347091). In outline:
as §1

The nature of experiment [4]: qHTS of pediatric cancer cell lines to identify multiple opportunities for drug repurposing: Primary screen for A673 cells (AID 1347092). Further: nearly all actives have a fitted effect of over 45% in size. The gist of the method:
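48 h compound exposure, A673, 500-1,000 cells/well, 37 degrees C/5% CO2. MIPE: 11-point, 0.78 nM-46 µM; NPC: 8-point, 0.59 nM-46 µM (final). Readout CellTiter-Glo luminescence after 15 min RT.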

Experiment [5] in a line: qHTS of pediatric cancer cell lines to identify multiple opportunities for drug repurposing: Primary screen for SK-N-MC cells (AID 1347093). The gist of the method: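 Metabolically active cells were quantified by ATP-dependent luminescence (CellTiter-Glo, 15 min at room temperature) following 48 h treatment. Cells had been plated at 500-1,000 per well and settled for 5 h beforehand.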

A short description of experiment [6]: qHTS of pediatric cancer cell lines to identify multiple opportunities for drug repurposing: Primary screen for BT-37 cells (AID 1347094). The gist of the method: (§2)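 Cells plated at 500-1,000/well in growth medium, compounds added after 5 h. MIPE tested at 11 points (from 0.78 nM), NPC at 8 points (from 0.59 nM). CellTiter-Glo luminescence after 48 h; concentration-response curves from primary screen.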

The nature of experiment [7]: qHTS of pediatric cancer cell lines to identify multiple opportunities for drug repurposing: Primary screen for NB-EBc1 cells (AID 1347095). The gist of the method:
as §2

A short description of experiment [8]: qHTS of pediatric cancer cell lines to identify multiple opportunities for drug repurposing: Primary screen for U-2 OS cells (AID 1347096). Further: nearly all actives have a fitted effect of over 50% in size. The gist of the method:
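Cells (500-1,000/well) rested 5 h, then received compounds for 48 h; metabolically active cells were measured by CellTiter-Glo luminescence. Final concentrations spanned up to 46 µM (MIPE, 11-point) or 0.59 nM-46 µM (NPC, 8-point) in primary screens, 11-point in follow-ups.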

The nature of experiment [9]: qHTS of pediatric cancer cell lines to identify multiple opportunities for drug repurposing: Primary screen for Saos-2 cells (AID 1347097). Further: nearly all actives have a fitted effect of over 40% in size. The gist of the method:
as §2

Several values for one entry are separate records, joined by “and”; a condition that tells them apart may be missing. Equal values may be shown once. Results filed as inconclusive are left out. Activity calls are given as the source filed them. The call rests on the fitted dose curve; in most records, active means well fitted curve in the direction sought with a large enough effect; inconclusive means small, poorly fitted or top-dose-only effect, or another doubt; inactive means no such curve, though single readings can be large; an effect the other way counts as inactive or inconclusive.
Potency means the concentration at half of the fitted maximal effect.

Turning to `CCC(CC)[C@H](NC(C)=O)[C@@H]1[C@H](O)[C@@H](C(=O)O)C[C@@H]1N=C(N)N`, the Potency result in experiment [1], in experiment [2], in [3], in [4], in experiment [5] and in [6] was “inactive” in each case. The Potency result in experiment [7], in experiment [8] and in [9] was “inactive” each time.

`CC=CC(=O)N(CC)c1ccccc1C`: the Potency result in experiment [1], in experiment [2], in [3], in experiment [4], in experiment [5] and in experiment [8] was “inactive” throughout. For the same compound, the Potency entry in [9] was “inactive”. In addition, the Potency in experiment [6] is 30.6 µM (active); in experiment [7] it was 14.8 µM (active).

Consider `Cc1cnc(C(=O)O)c[n+]1[O-]`, for which the Potency entry in [1], in [2], in experiment [3], in experiment [4], in [5] and in [6] was “inactive” each time. Besides, the Potency entry in [7], in [8] and in experiment [9] was “inactive” throughout.

For `CC(C)C(=O)Oc1ccc(CO)cc1[C@H](CCN(C(C)C)C(C)C)c1ccccc1`, the Potency entry in experiment [1], in experiment [2], in [3], in [4], in experiment [5] and in experiment [6] was “inactive” in each case. The Potency entry in experiment [7], in experiment [8] and in experiment [9] was “inactive” in each case.

For the compound `C[C@@H](O)[C@H]1C(=O)N2C(C(=O)O)=C(S[C@@H]3CN[C@H](C(=O)N(C)C)C3)[C@H](C)[C@H]12`, the Potency entry in [1], in experiment [2], in [3], in experiment [4], in experiment [5] and in [6] was “inactive” throughout. Moreover, the Potency result in experiment [7], in [8] and in experiment [9] was “inactive” throughout.

Turning to `O=c1ccn([C@@H]2O[C@H](CO)[C@H](O)[C@H]2O)c(=O)[nH]1`, the Potency result in experiment [1], in experiment [2], in [3], in experiment [4], in [5] and in experiment [6] was “inactive” each time. Further, the Potency result in [7], in experiment [8] and in experiment [9] was “inactive” in each case.

In the case of `O=C(CCCCCCC(=O)Nc1ccccc1)NO`, the Potency is 6.64 µM (active) and 14.7 µM (active) in experiment [1]; 4.22 µM (active) and 5.9 µM (active) in experiment [2]; 1.33 µM (active) and 1.87 µM (active) in experiment [3]; 3.35 µM (active) and 4.69 µM (active) in [4]; 1.48 µM (active) in experiment [5]; 5.5 µM (active) and 7.69 µM (active) in experiment [6]. In addition, the Potency in [7] is 1 nM (active) and 1.48 µM (active); in experiment [8], 3.35 µM (active) and 4.69 µM (active); in experiment [9], 4.73 µM (active) and 5.9 µM (active).

For `NC1=N[C@@]2(c3cc(NC(=O)c4ccc(F)cn4)ccc3F)COC[C@@H]2CS1`, the Potency entry in [1] and in [8] was “inactive” each time. Besides, the Potency in [2] is 4.69 µM (active); in experiment [3], 0.296 µM (active); in [4] it was 0.0074 µM (active); in [5] it was 0.833 µM (active); in experiment [6], 0.122 µM (active); in experiment [7], 1.87 µM (active). In [9], the Potency is 0.372 µM (active).

Turning to `CC1(C)CCC(CN2CCN(c3ccc(C(=O)NS(=O)(=O)c4ccc(NCC5CCOCC5)c([N+](=O)[O-])c4)c(Oc4cnc5[nH]ccc5c4)c3)CC2)=C(c2ccc(Cl)cc2)C1`, in experiment [1], the Potency entry is “inactive”. For the same compound, the Potency in experiment [2] was 14.8 µM (active); in [3], 2.96 µM (active); in [4] it was 18.7 µM (active); in [5], 0.0074 µM (active); in experiment [6], 27.3 µM (active); in experiment [7] it was 1.87 µM (active). Also, the results for the Potency in [8] and in experiment [9] were 18.7 µM (active) and 14.8 µM (active), respectively.

As to `O=C1c2ccccc2-[n+]2ccc3c([nH]c4ccccc43)c21`, the Potency in [1] is 4.66 µM (active); in experiment [2], 2.96 µM (active); in experiment [3], 0.833 µM (active); in [4], 1.18 µM (active); in experiment [5], 1.32 µM (active); in experiment [6], 2.43 µM (active). In addition, the results for the Potency in experiment [7], in experiment [8] and in experiment [9] were 0.833 µM (active), 9.35 µM (active) and 2.35 µM (active), respectively.

As for `Cn1c(N2CCCCS2(=O)=O)nc(C(=O)NCc2ccc(F)cc2)c(O)c1=O`, the Potency entry in experiment [1], in experiment [2], in experiment [3], in experiment [4], in experiment [5] and in experiment [6] was “inactive” each time. In addition, the Potency entry in experiment [7] and in [8] was “inactive” in each case.

Turning to `NC[C@@H]1O[C@@H](O[C@H]2[C@@H](O)[C@H](O[C@@H]3[C@@H](O)[C@@H](N)C[C@H](N)[C@H]3O[C@H]3O[C@H](CN)[C@@H](O)[C@@H](O)[C@H]3N)O[C@H]2CO)[C@H](N)[C@@H](O)[C@@H]1O`, the Potency entry in experiment [1], in [2], in experiment [3], in [4], in [5] and in experiment [6] was “inactive” each time. Also, the Potency entry in [7], in [8] and in experiment [9] was “inactive” throughout.

As for `OC[C@@H](O)[C@H](O)[C@H](O)[C@@H](O)CO`, the Potency entry in experiment [1], in experiment [2], in [3], in experiment [4], in experiment [5] and in experiment [6] was “inactive” throughout. Besides, the Potency entry in experiment [7], in experiment [8] and in experiment [9] was “inactive” in each case.

As to `O=C(O)[C@H]1O[C@H](Oc2cc3oc(-c4ccccc4)cc(=O)c3c(O)c2O)[C@H](O)[C@@H](O)[C@H]1O`, the Potency result in experiment [1], in experiment [2], in experiment [3], in [4], in experiment [6] and in [7] was “inactive” each time. For the same compound, the Potency result in [8] is “inactive”.

Turning to `Cc1cc(OCCCc2c(C(=O)O)n(Cc3cccnc3)c3c(-c4c(COc5ccc(N6CCN([S+](C)(=O)[O-])CC6)cc5)nn(C)c4C)cccc23)cc(C)c1Cl`, the Potency result in [1] and in experiment [8] was “inactive” throughout. The Potency in [2] is 18.7 µM (active); in experiment [3], 23.5 µM (active); in experiment [4], 23.5 µM (active); in experiment [5], 5.9 µM (active); in experiment [7], 23.5 µM (active); in [9], 18.7 µM (active).

`O=C(O)C=Cc1ccc(O)c(O)c1`: the Potency entry in experiment [1] and in [3] was “inactive” throughout. The Potency in [2] is 7.43 µM (active); in [5], 2.64 µM (active); in [9], 23.5 µM (active).

Take `NC(=O)NN=Cc1ccc([N+](=O)[O-])o1`: the Potency result in experiment [1], in experiment [2], in experiment [3], in experiment [5], in experiment [6] and in experiment [7] was “inactive” each time. The Potency result in [8] and in experiment [9] was “inactive” each time.

For `C=C1C(=O)OC(CCCCCCCC)C1C(=O)O` (stereo not given), the Potency entry in [1], in [2], in experiment [4], in [6] and in experiment [8] was “inactive” in each case. Also, the Potency in experiment [3] is 20.9 µM (active).
